The list is not random: actives were taken first. Their share in the collection is about 7.9%.
HCV inh = qHTS Assay for Inhibitors of Hepatitis C Virus (HCV). 3.4% of 340,000 active. Huh7.5.1 HCVcc-Cre infection, luciferase reporter, 44 h. Potency, µM (highest dose often 41.8 µM), for the others: top-dose activity change, negative = inhibition, hits mostly inhibitors. AID 651820, 2012; active = well fitted inhibition curve with a large enough effect; inconclusive = small, poorly fitted or top-dose-only effect, or another doubt; inactive = no such curve, though single readings can be large or run the other way; note: potency is the fitted concentration of half-maximal effect
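Compounds are dispensed onto cells plated 4 h earlier at 1,000 per well, with HCVcc-Cre virus (about 0.5 moi) added next. Following 44 h of culture, luminescent signal is measured for 15 sec after 15 min with substrate at room temperature.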
LASV entry inh = qHTS for Inhibitors of binding or entry into cells for Lassa Virus. Lassa virus pseudotype entry inhibition, cell reporter. Potency, µM (titrated, usually from 37.9 µM), for the others: top-dose activity change, negative = inhibition, most hits filed as inhibitors. AID 540256, 2011. 1.2% of 300,000 active; calls by dose curve; tested in HEK293 cells; note: potency is the fitted concentration of half-maximal effect; nearly all actives have a fitted effect of over 50% in size
FMDV antiviral = High Throughput Screening for Foot and Mouth Disease Virus Antivirals; FMDV antiviral cell-based qHTS; Potency, µM (top dose mostly 57.9 µM), without a hit: at the top dose activity change, negative = inhibition, hits mostly inhibitors; 1.2% of 410,000 active; AID 1159524, 2015; calls by dose curve; tested in HEK293T cells; note: read-out not given here; potency is the fitted concentration of half-maximal effect; nearly all actives have a fitted effect of over 45% in size
Marburg entry inh = qHTS for inhibitors of binding or entry into cells for Marburg Virus | AID 540276, 2011 | Potency, µM (doses to about 37.8 µM), for inactives: at the highest dose activity change, negative = inhibition, usual class: inhibitors | Marburg virus pseudotyped entry inhibition, cell reporter | 1.8% of 300,000 active; calls by dose curve; tested in HEK293 cells; note: potency is the fitted concentration of half-maximal effect
HCMV inh = qHTS Assay for inhibitors of the human cytomegalovirus (HCMV); HFF cells, HCMV-luciferase reporter, 72 h; active compounds read low; AID 1259415, 2018; 4.5% of 410,000 active; activity change, negative = inhibition, % at 57.5 µM; in the data active = activity change below about -60%; inconclusive = no clear call, values can overlap the other calls; inactive = above about -39%
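Luciferase read-out from HCMV-luciferase-infected HFFs (MOI 1 PFU/cell) 72 h post infection at 37C; compounds added after 16 h cell attachment; activity normalized between buffer-only basal and Salinomycin (10uM) inhibitor controls.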
An asterisk follows results filed as active; ? = inconclusive; / = not tested or not shown; ! = not confirmed by another sample; [ ] = remark or other dose. % is set by controls: 0 for no effect and ±100 for the full control effect.

SMILES	HCV inh	LASV entry inh	FMDV antiviral	Marburg entry inh	HCMV inh
Cc1ccc(SCc2cc(=O)[nH]c(Nc3nc(C)c4cccc(C)c4n3)n2)cc1	/	-51%[14.3 µM]	22%	9.2µM*	65
COc1ccc(CN(C)CC(O)COC(c2ccccc2)c2ccccc2)c(OC)c1OC (centres undefined)	16µM*	?	?	?	-28
COCCN(C(=O)CSc1n[nH]c(-c2ccc(OC)cc2)n1)c1c(N)n(Cc2ccccc2)c(=O)[nH]c1=O	-4%	-17%	-15%	-13%	-13
CNc1ccccc1C(C)(C)c1cc(-c2ccc(F)cc2)no1	4µM*	-14%	?	?	-85*
CCOC(=O)C1=C(C)NC(C)=C(C(=O)OCC)C1c1ccc(Br)o1	?	-3%	-30%	-44%	-79*
COc1cc(=O)n2c(c1C(=O)NCc1ccc3c(c1)OCO3)CCN(C(=O)c1ccc(C)cc1)CC2	/	/	10%	/	/
CCOC(=O)CCn1c(=O)c2cccn2c2cccnc21	/	15%[46.1 µM]	-16%	-12%[46.1 µM]	104
c1ccc(C(NCCNC(c2ccccc2)c2ccccc2)c2ccccc2)cc1	?	?	-17%	8.2µM*	-7
Cn1nccc1C(=O)Nc1ccn(C23CC4CC(CC(C4)C2)C3)n1	?	-30%	?	?	-81*
COc1ccccc1C(=O)NCc1ccc(-c2nc3ccccc3s2)cc1	16%	-25%	?	-11%	-61*
O=c1nc(N/N=C/C=C/c2ccccc2)cn[nH]1	11%	2.2µM*	?	-9%[46.1 µM]	15
CCN1C(=O)[C@H]2[C@H]3CN=C(SCc4ccc(C)cc4)N3[C@@](Cc3ccccc3)(C(=O)OC)[C@H]2C1=O	0.32µM*	/	-19%	/	-8
CCCC1=Nc2cc(C(=O)NCCN3CCOCC3)ccc2Sc2ccc(C)cc21	-8%	/	-6%	/	-12
Cc1cccc(C)c1NC(=O)Cn1c(=O)n(Cc2ccc(C(=O)NCc3ccco3)cc2)c(=O)c2sccc21	/	?	-19%	3%[46.1 µM]	-66*
CCN(c1ccccc1)S(=O)(=O)c1ccc(Cl)c(C(=O)NC2CCN(Cc3ccccc3)CC2)c1	?	?	?	?	-70*
O=C(CSc1ncnc2sc3c(c12)CCCCC3)NCc1ccco1	11µM*	?	5%	?	-9
O=C(C1CCN(S(=O)(=O)N2CCOCC2)CC1)N1CCN(c2ccccc2F)CC1	-3%	?	-5%	7%	?
CN(C)S(=O)(=O)c1ccc(C(=O)NCCSc2ccc(Br)cc2)cc1	22µM*	?	0%	-24%	3
COC(=O)CSc1ncc2c(n1)-c1ccccc1N(Cc1ccc(Cl)cc1)S2(=O)=O	/	-1%[46.1 µM]	-6%	/	0
COc1ccc2nc(Nc3nc(CSc4ccc(C)cc4)cc(=O)[nH]3)nc(C)c2c1	12%	8%	4%	-1%[46.1 µM]	-67*
CCOC(=O)c1cnc2ccc(OCC)cc2c1N(C)Cc1ccccc1	11µM*	2%	?	?	-16
COc1cc(-c2cc(OC)c3c(C)oc(C)c3c(=O)c2)ccc1OC(=O)c1ccccc1Cl	/	-2%[46.1 µM]	?	?	362
CC(C)n1ncc2c(C(=O)O)cc(C3CC3)nc21	10%	/	-16%	/	3
Cc1cc(=O)c(C(=O)NCCCc2ccncc2)c2n1-c1ccccc1SC(c1cccs1)C2 (centres undefined)	/	/	-9%	/	/
CC12C=C(C=Cc3ccc(Br)cc3)C(C)(C1)[C@H](c1ccc(Br)cc1)CC2=O (some centres undefined)	/	?	/	-26%[14.2 µM]	/
SMILES	HCV inh	LASV entry inh	FMDV antiviral	Marburg entry inh	HCMV inh
C=C1C(=O)O[C@@H]2C[C@@H](C)[C@@H]3C4OC4C(=O)[C@@]3(C)[C@@H](O)[C@H]12 (some centres undefined)	?	/	?	/	-79*
NC(=O)C1CCN(CC(=O)N2N=CCC2c2ccccc2)CC1 (centres undefined)	13%	/	2%	/	-103*
Nc1ncc(-c2ccc([N+](=O)[O-])cc2)cn1	-6%	20%	10%	?	-95*
O=C(NCc1ccccc1Cl)C1CCN(S(=O)(=O)Cc2ccccc2)CC1	/	0%[46.1 µM]	-17%	-6%[46.1 µM]	8
Cc1nc([N+](=O)[O-])c(Sc2nc3ccccc3n2C)n1Cc1ccccc1	13µM*	?	25µM*	?	50
CCNc1ncc2nc(C)c(=O)n(C)c2n1	/	/	-5%	/	/
Cc1nc(NCCc2ccccc2)c2oc3ccccc3c2n1	10µM*	0%	?	?	-81*
COc1nc(-c2ccncc2)nc2ccccc12	?	27%	-18%	-29%	28
C/C(=N\Nc1ccccn1)c1ccc(S(=O)(=O)NCc2ccco2)cc1	0%	?	24%	6%	-6
Cc1ccc(NC(=O)CCn2cnc3onc(-c4ccc(F)cc4)c3c2=O)c(Br)c1	/	?	0%	/	0
CC(=O)N1CCc2c(sc3c2c(=O)n(-c2ccccc2Cl)c(=O)n3C)C1	/	?	-16%	/	25
O=C(NCCCN1CCOCC1)c1ccc(-n2nc(C(F)(F)F)cc2-c2cccs2)cc1	?	-9%	?	?	-67*
CC1CCC2(C(=O)O)CCC3(C)C(=CCC4C3(C)CCC3[C@@]4(C)CC(O)C(O)[C@@]3(C)CO)C2C1C (some centres undefined)	/	/	-5%	/	/
O=C(Cc1sc(-c2ccccc2Cl)nc1-c1ccccc1)Nc1ccc(F)cc1	7.9µM*	-29%	-7%	?	-60*
CN(/C(=N/S(=O)(=O)c1cccs1)c1ccccc1)c1ccccc1	16%	-25%	13%	?	44
Cc1ccc(/C=N/NC(=O)C(C)Oc2cccc3ccccc23)o1 (centres undefined)	?	/	-21%	/	-66*
O=C1/C(=C/c2ccc(F)cc2)SC(=S)N1CC(=O)N1CCCCC1c1cccnc1 (centres undefined)	?	/	-1%	/	-83*
Cc1ccc(NS(=O)(=O)c2cccc(C(=O)NC3CCN(Cc4ccccc4)CC3)c2)cc1	13µM*	-12%	-28%	?	?
O=C(Cc1cccs1)N1CCCC(c2nc3c(nnn3Cc3cccc(Cl)c3)c(=O)[nH]2)C1 (centres undefined)	4%	?	?	6%	23
Cc1ccc(CNC(=O)COC(=O)c2cc3c(s2)CCC(C)C3)cc1 (centres undefined)	0%	7.9µM*	1%	?	-21
Cc1cc(-c2ccccc2)nc(N/N=C/c2ccc(N(C)C)cc2)n1	13µM*	/	-19%	/	-37
COc1ccc(NC(=O)CC2C(=O)N(C)C(=S)N2Cc2ccc3c(c2)OCO3)cc1 (centres undefined)	27%	-21%	15%	11µM*	1
O=C(Nc1cccc2cccnc12)c1csc([C@@H]2O[C@H](CO)[C@H](O)[C@H](O)[C@H]2O)n1	/	/	-12%	/	-99*
COc1ccccc1CNc1nc(NCCOc2ccccc2Cl)c2sccc2n1	/	/	22µM*	/	-61*
O=C(COC(=O)c1cc2ccccc2cc1O)Nc1cccnc1Cl	-8%	24%	7%	13%	2
C/C(=N\Nc1nc(N2CCCCC2)nc(N2CCOCC2)n1)c1cccs1	10µM*	11%	-11%	-8%[46.1 µM]	-26
CSc1ccc(/C=N/Nc2nc(C)cc(C)n2)cc1	3%	7.1µM*	10%	4%	?
